According to PubChem BioAssay (NCATS):
Records with an inconclusive call do not appear. Active and inactive are the calls of the source. Unless noted, calls follow the shape of the dose curve; as a rule, active = well fitted curve in the direction sought with a large enough effect; inconclusive = small, poorly fitted or top-dose-only effect, or another doubt; inactive = no such curve, though single readings can be large; an effect the other way counts as inactive or inconclusive.

Legend:
[1] = target: Thioredoxin reductase 1, cytoplasmic (Rattus norvegicus) (UniProt O89049); test: qHTS Assay for Substrates of Mammalian Selenoprotein Thioredoxin Reductase 1 (TrxR1) (AID 488772);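 also: NADPH fluorescence in the first read after selenite addition and not the 8 min delta; series mostly up to about 57 µM; 0% is about no effect; a drop in NADPH fluorescence below the no-compound background marks a TrxR1 substrate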
Chain of Thioredoxin reductase 1, cytoplasmic (Rattus norvegicus) (O89049 whole entry, looked up): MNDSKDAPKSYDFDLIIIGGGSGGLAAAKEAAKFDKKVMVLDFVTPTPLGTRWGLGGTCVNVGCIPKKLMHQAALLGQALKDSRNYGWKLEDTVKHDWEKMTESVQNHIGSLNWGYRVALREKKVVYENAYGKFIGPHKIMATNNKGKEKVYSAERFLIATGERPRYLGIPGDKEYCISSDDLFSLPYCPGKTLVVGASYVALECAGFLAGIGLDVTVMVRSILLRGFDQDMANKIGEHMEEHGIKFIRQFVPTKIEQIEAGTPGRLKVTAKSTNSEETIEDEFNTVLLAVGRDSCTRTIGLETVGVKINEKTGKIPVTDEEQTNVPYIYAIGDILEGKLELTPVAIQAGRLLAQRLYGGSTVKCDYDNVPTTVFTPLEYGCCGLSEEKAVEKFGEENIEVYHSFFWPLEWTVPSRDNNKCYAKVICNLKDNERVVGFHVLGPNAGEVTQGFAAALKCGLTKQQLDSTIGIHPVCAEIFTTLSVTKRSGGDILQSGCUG
Method in brief: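 Quantitative HTS in Tris-HCl buffer at pH 7.5 with EDTA and Tween-20, using rat TrxR1, 400 uM NADPH and 400 uM selenite (final). A fall in initial NADPH fluorescence relative to background marked substrate behaviour.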

[2] = target: Flap endonuclease 1 (Homo sapiens) (UniProt P39748); test: qHTS Validation Assay for the Inhibitors of Human Flap endonuclease 1 (FEN1) (AID 488816); also: % is scaled to controls: 0 for no effect and ±100 for the full control effect
Chain of Flap endonuclease 1 (Homo sapiens) (P39748 whole entry, looked up): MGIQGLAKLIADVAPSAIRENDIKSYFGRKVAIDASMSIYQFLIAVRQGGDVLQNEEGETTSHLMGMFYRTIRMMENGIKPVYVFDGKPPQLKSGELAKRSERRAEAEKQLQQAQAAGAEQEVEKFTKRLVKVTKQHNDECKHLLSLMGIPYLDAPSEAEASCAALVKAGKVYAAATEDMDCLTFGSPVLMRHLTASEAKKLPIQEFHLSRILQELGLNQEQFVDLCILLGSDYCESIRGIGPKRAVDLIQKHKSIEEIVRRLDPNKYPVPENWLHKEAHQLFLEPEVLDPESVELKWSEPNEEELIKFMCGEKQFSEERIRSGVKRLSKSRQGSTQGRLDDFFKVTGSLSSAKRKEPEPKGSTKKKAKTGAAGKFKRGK
Method in brief: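 Readings taken at 0 and 15 min after starting the reaction with 50 nM (final) substrate supplied the signal. Compounds had first sat with 10 nM FEN1 reagent for 15 min at room temperature. Values come from Hill-equation concentration-response fits.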

[3] = target: M-phase phosphoprotein 8 (Homo sapiens) (UniProt Q99549); test: qHTS Validation Assay for Inhibitors for MPP8 Chromodomain Interactions with Methylated Histone Tails (AID 488949);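 also: AlphaScreen signal from MPP8 chromodomain bound to biotinylated H3K9me3 peptide; top concentration of the series differs between compounds; % is scaled to controls: 0 for no effect and ±100 for the full control effect; nearly all actives have a fitted effect of over 55% in size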
Chain of M-phase phosphoprotein 8 (Homo sapiens) (Q99549 whole entry, looked up): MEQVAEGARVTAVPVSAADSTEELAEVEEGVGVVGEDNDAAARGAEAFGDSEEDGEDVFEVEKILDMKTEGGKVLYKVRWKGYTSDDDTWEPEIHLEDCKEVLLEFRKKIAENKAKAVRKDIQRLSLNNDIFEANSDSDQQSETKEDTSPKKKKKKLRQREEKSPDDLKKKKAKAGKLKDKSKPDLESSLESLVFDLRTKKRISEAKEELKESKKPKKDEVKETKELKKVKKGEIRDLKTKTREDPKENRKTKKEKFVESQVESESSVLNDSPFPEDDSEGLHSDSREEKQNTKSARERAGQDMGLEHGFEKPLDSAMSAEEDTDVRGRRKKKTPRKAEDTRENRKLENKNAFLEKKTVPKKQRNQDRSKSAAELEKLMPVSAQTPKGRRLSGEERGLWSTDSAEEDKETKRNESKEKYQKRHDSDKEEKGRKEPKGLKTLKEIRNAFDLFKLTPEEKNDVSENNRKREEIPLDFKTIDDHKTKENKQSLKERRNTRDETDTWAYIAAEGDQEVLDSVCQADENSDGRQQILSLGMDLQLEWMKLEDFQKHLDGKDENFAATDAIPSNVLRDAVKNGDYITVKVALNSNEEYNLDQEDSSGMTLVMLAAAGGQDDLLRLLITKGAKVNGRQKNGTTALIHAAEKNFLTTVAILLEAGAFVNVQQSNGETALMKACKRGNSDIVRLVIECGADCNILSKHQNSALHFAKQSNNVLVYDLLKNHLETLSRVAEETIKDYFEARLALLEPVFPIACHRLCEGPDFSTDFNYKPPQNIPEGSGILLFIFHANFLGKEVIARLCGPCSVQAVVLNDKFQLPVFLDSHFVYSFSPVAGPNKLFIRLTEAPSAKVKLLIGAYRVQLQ
Method in brief: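 AlphaScreen proximity signal from streptavidin donor and Ni-chelate acceptor beads (10 ug/mL each) reported binding of MPP8 to trimethyl-K9 H3(1-18) peptide, both at 50 nM. The complex formed 30 min before a 30 min compound exposure at room temperature, in PBS pH 7.4.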

[4] = target: Transient receptor potential cation channel subfamily V member 1 (Homo sapiens) (UniProt Q8NER1); test: HTS Assay for Compounds that Act as Enhancers of the Vanilloid Receptor 1 (AID 488979); also: 0% is about no effect
Chain of Transient receptor potential cation channel subfamily V member 1 (Homo sapiens) (Q8NER1 whole entry, looked up): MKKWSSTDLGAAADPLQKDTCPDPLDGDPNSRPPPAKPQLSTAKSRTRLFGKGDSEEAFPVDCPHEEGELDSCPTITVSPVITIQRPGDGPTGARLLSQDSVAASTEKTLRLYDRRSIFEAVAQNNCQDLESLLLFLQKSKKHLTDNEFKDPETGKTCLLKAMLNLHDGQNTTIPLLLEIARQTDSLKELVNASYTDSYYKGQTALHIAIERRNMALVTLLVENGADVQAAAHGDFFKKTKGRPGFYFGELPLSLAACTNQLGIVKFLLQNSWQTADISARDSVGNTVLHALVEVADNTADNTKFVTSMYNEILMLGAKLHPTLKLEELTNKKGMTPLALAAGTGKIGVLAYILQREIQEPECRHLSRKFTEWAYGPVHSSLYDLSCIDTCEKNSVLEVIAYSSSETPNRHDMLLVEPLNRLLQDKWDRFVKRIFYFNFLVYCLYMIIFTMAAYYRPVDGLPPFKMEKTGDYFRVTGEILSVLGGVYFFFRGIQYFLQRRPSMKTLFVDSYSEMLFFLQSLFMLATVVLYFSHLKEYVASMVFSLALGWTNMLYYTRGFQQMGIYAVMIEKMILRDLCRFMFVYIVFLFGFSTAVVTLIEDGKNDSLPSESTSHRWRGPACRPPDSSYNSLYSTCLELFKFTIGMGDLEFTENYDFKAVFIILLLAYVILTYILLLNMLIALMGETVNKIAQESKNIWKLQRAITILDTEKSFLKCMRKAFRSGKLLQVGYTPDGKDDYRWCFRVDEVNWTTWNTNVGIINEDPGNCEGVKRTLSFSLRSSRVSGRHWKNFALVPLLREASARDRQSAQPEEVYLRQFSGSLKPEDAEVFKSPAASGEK
Method in brief: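 Calcium influx kinetics via Fluo-8 (480/520 nm) in TRPV1-expressing cells, 2000/well cultured overnight at 35.5C. Compound-alone read 3 min (agonist phase), followed by EC20 capsaicin challenge for 2 min (enhancer phase).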

[5] = target: Thyrotropin receptor (Homo sapiens) (UniProt P16473); test: qHTS Assay for Antagonists of the Thyroid Stimulating Hormone Receptor (AID 488980); also: series mostly up to about 58 µM; 0% is about no effect
Method in brief: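 Inhibition of cAMP raised by EC80 TSH (4 nM final) was read by HTRF, with lysate cAMP competing against cAMP-d2 for cryptate antibody after 30 min at room temperature. The cells were transfected HEK293 held in phosphodiesterase inhibitor RO 20-1724 at 70 uM.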

[6] = target: D(1A) dopamine receptor (Homo sapiens) (UniProt P21728); test: HTS Assay for Allosteric Agonists of the Human D1 Dopamine Receptor: Primary Screen for Agonists (AID 488981); also: potency is read from the fitted curve at half-maximal effect; as to activation: 0% is about no effect
Method in brief: (§1)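 Calcium flux in an inducible, force-coupled HEK293 Trex D1 line (overnight at 30 C): agonist mode is the 180 s kinetic read after compound; potentiator mode is the following 180 s read after dopamine at EC20.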

[7] = target: D(1A) dopamine receptor (Homo sapiens) (UniProt P21728); test: HTS Assay for Allosteric Agonists of the Human D1 Dopamine Receptor: Primary Screen for Antagonists (AID 488983);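 also: calcium flux response to an EC80 dopamine challenge measured with no-wash dye; nearly all actives have a fitted effect of over 65% in size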; also: potency is read from the fitted curve at half-maximal effect
Method in brief: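 Screening of inducible HEK293 T-REx D1 cells: compound first, EC80 dopamine 180 s later, each phase read kinetically for calcium over 180 s.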

[8] = Validation screen for small molecules that induce genotoxicity in human embryonic kidney (HEK293T) cells expressing luciferase-tagged ELG1 (AID 493106); also: 0% is about no effect
Method in brief: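 Reporter-gene quantitative HTS in HEK293T cells carrying luciferase-tagged ELG1, whose level climbs under genotoxic stress. Compound exposure lasts 16 hr at 37 °C before luciferase detection.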

[9] = target: ATPase family AAA domain-containing protein 5 (Homo sapiens) (UniProt Q96QE3); test: Validation screen for small molecules that inhibit ELG1-dependent DNA repair in human embryonic kidney (HEK293T) cells expressing luciferase-tagged ELG1 (AID 493107); also: nearly all actives have a fitted effect of over 70% in size; also: potency is read from the fitted curve at half-maximal effect
Chain of ATPase family AAA domain-containing protein 5 (Homo sapiens) (Q96QE3 whole entry, looked up, the tested form may be a part): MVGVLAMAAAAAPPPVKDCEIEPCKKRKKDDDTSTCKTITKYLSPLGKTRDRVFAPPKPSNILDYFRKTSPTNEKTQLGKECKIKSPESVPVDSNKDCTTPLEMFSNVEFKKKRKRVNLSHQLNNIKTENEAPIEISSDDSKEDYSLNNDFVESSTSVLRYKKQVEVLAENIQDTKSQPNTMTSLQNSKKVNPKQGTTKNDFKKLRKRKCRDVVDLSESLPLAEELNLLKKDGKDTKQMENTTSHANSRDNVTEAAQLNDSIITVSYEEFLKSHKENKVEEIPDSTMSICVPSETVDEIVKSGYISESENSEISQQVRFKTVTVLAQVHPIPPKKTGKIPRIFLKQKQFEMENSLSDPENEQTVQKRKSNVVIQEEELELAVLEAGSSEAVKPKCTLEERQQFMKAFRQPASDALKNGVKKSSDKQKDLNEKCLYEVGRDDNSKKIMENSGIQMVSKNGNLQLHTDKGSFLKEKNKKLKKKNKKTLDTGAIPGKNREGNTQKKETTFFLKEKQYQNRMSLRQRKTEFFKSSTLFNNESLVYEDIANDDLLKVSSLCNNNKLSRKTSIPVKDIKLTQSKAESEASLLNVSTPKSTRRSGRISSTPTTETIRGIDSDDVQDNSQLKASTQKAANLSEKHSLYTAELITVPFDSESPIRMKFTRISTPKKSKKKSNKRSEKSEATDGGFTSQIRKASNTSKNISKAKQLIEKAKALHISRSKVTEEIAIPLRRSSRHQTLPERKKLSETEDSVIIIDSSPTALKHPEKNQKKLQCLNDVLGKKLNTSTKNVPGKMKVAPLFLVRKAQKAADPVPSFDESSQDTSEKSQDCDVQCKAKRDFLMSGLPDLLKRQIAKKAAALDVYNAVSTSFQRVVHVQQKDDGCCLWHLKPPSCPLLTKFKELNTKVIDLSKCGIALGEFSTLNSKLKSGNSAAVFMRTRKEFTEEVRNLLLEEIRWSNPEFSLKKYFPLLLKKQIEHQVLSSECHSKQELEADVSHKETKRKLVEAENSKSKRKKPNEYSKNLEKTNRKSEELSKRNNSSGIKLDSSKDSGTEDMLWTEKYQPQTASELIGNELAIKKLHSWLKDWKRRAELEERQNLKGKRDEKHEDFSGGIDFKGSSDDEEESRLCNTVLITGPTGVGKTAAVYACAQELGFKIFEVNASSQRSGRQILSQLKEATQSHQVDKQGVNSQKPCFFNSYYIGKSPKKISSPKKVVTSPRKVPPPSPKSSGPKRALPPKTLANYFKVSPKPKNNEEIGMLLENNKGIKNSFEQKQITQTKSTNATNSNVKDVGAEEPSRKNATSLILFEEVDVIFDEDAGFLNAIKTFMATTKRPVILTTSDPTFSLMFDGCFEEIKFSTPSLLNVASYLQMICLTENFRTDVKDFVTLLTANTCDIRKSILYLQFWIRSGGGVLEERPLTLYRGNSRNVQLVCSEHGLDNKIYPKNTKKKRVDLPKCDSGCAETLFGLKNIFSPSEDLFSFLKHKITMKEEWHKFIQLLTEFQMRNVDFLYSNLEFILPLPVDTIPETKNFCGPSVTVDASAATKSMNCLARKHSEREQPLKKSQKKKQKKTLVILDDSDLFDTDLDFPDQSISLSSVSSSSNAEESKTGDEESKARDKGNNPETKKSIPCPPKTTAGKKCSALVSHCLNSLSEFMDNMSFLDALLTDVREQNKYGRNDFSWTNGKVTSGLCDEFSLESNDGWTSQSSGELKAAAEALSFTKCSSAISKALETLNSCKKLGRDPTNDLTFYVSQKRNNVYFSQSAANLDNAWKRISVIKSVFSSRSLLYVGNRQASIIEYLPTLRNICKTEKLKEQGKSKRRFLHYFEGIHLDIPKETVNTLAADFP
Method in brief: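 Quantitative HTS in HEK293T cells carrying luciferase-tagged ELG1, stimulated with 5-fluorouridine alongside compound for 16 hr. Loss of luciferase signal marks inhibition of ELG1 response.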

[10] = target: Thyrotropin-releasing hormone receptor (Homo sapiens) (UniProt P34981); test: qHTS for Small Molecule Agonists and Allosteric Enhancers of Human TRH Receptor: Validation Screen for Agonists (AID 493127;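 active = calcium activation more than 3 SD above the typical response in the agonist read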;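 also: intracellular calcium rise by fluo-8 fluorescence before TRH EC20 addition; 0% is about no effect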); conditions: TRH receptor agonist cell assay; at 2 µM; stronger effect = higher value
Chain of Thyrotropin-releasing hormone receptor (Homo sapiens) (P34981 whole entry, looked up): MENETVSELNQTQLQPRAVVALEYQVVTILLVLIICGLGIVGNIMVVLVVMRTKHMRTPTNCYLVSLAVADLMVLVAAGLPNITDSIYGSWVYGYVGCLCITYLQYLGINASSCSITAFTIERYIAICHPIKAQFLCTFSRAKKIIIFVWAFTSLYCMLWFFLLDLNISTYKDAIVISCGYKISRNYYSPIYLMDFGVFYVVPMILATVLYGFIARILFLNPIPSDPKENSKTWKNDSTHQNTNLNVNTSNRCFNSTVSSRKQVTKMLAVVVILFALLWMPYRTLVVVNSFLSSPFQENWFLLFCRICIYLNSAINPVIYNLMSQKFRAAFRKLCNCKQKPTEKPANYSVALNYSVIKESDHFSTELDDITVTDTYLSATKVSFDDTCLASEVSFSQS
Method in brief: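 Gq-coupled calcium mobilization in TRHR cells after compound addition, monitored kinetically with fluo-8 dye on an FDSS reader.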

[11] = Nrf2 qHTS screen for inhibitors: Validation (AID 493153; active = well fitted inhibition curve with a large enough effect in the main read-out, with a control signal flat, not every such curve was filed as active); conditions: Potency: luciferase luminescence; viability change: measured here: cytotoxicity max response
Method in brief: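 Dose-response validation uses reporter A549 cells with firefly luciferase under an antioxidant response element. Compounds stay on cells 18-24 h at 37°C, and luminescence indicates Nrf2-driven transcription.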

[12] = qHTS for Inhibitors of Cell Surface uPA Generation: Validation Assay (AID 493164);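 also: RAW 264.7 macrophage cells exposed to compound for 18 h; 0% is about no effect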
Method in brief: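 RAW 264.7, 4000 cells/well, o/n plating; cpd 7-pt 1:5 dilution 2.45 nM–38.3 uM final; 18 h, 37 C/5% CO2; ATP-Lite, 5 s luminescence exposure.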

[13] = target: Galactokinase (Homo sapiens) (UniProt P51570); test: qHTS Validation Assay for Inhibitors of Human Galactokinase (GALK) (AID 493189); also: 0% is about no effect
Method in brief: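 Inhibition was measured as remaining ATP, detected by luciferase luminescence after a 1 h room-temperature reaction. Final conditions: 5 nM GALK, 100 uM galactose, 35 uM ATP, pH 8.0 HEPES buffer.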

[14] = Validation screen for small molecules that induce DNA re-replication in SW480 colon adenocarcinoma cells (AID 504364); also: 0% is about no effect
Method in brief: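 Cells are treated 48 hr with test compound, stained 40 min with Hoechst at 37 C, and scanned for nuclear fluorescence; compounds inducing re-replication increase nuclei with elevated intensity.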

[15] = target: D(1A) dopamine receptor (Homo sapiens) (UniProt P21728); test: HTS Assay for Allosteric Agonists of the Human D1 Dopamine Receptor: Primary Screen for Potentiators (AID 488982); also: 0% is about no effect
Method in brief: as §1

[16] = target: Chromobox protein homolog 1 (Homo sapiens) (UniProt P83916); test: qHTS Validation Assay for Inhibitors of HP1-beta Chromodomain Interactions with Methylated Histone Tails (AID 488953);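 also: loss of AlphaScreen luminescence from HP1-beta binding biotinylated H3K9me3 peptide; series mostly up to about 110 µM; % is scaled to controls: 0 for no effect and ±100 for the full control effect; nearly all actives have a fitted effect of over 50% in size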
Chain of Chromobox protein homolog 1 (Homo sapiens) (P83916 whole entry, looked up): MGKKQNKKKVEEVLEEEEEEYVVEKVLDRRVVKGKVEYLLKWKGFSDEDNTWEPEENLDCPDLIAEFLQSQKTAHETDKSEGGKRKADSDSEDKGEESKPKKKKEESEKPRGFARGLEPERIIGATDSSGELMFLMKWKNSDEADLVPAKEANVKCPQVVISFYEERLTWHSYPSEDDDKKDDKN
Method in brief: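 Measured as loss of AlphaScreen luminescence from streptavidin donor and nickel acceptor beads (10 ug/mL final) bridging HP1-beta and biotin-H3(1-18)K9me3, each 50 nM. Compounds met the preassembled complex for 30 min at RT.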

[17] = target: Methanococcus maripaludis chaperonin (MmCpn) (UniProt Q6LX38); test: High-Throughput Screening for Modulators of Cytosolic Chaperonin Activity: MmCpn Primary Screen (AID 488978);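 also: 50 nM MmCpn enzyme hydrolysing 30 µM ATP at 37 °C; 0% is about no effect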
Method in brief: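 ATPase activity of 50 nM MmCpn was assayed with 30 uM ATP, 10 minutes at 37C, after a 5 min compound preincubation at room temperature. ADP production was read as HTRF emission at 590 and 665 nm.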

[18] = target: Thioredoxin reductase 1, cytoplasmic (Rattus norvegicus) (UniProt O89049); test: qHTS Assay for Inhibitors of Mammalian Selenoprotein Thioredoxin Reductase 1 (TrxR1) (AID 488773); conditions: Potency: inhibition;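 also: drop in NADPH fluorescence over an 8 min run after selenite addition; series mostly up to about 57 µM; % is scaled to controls: 0 for no effect and ±100 for the full control effect; nearly all actives have a fitted effect of over 40% in size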
Method in brief: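 Steps: enzyme (90 nM) plus NADPH (400 uM final), 5 min at ~22 deg C; compound added, 15 min; selenite (400 uM final) added; fluorescence followed for 8 min. Concentration-response curves derived from the normalized delta values.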

[19] = target: ATP-dependent 6-phosphofructokinase (Trypanosoma brucei brucei) (UniProt O15648); test: qHTS Assay to Find Inhibitors of T. brucei phosphofructokinase: hit validation (AID 492961);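 also: luminescence reports ADP formed as PFK phosphorylates fructose-6-phosphate with ATP; series mostly up to about 51 µM; % is scaled to controls: 0 for no effect and ±100 for the full control effect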
Method in brief: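 ADP-Glo luminescence read-out of ADP formed by 1.25 nM PFK from 0.1 mM ATP and 0.5 mM F6P (TEA pH 8.0, 45 min, RT). Compounds titrated; activity normalized to no-enzyme and full-enzyme controls.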

CCCCC/C=C\CC(O)/C=C/c1cccc(CC(O)CCCCO)n1 (stereo unspecified)
-0.641%: viability change [11]
inactive: Potency [1] | Potency [2] | Potency [3] | outcome [4] | outcome [5] | Potency [6] | Potency [7] | Potency [8] | Potency [9] | activation [10] -2.94% | Potency [11] | outcome [12] | Potency [13] | Potency [14]

O=C1O/C(=C/Br)CCC1c1cccc2ccccc12 (stereo unspecified)
inactive: Potency [1] | Potency [2] | Potency [3] | outcome [4] | outcome [5] | Potency [6] | Potency [15] | Potency [8] | activation [10] -3.56% | outcome [12] | Potency [13] | Potency [14]
active: Potency [9] 18300 nM

CSc1nc(N)c2ncn([C@@H]3O[C@H](COP(=O)(O)OP(=O)(O)OP(=O)(O)O)[C@@H](O)[C@H]3O)c2n1
active: Potency [6] 1580 nM
inactive: Potency [1] | Potency [2] | Potency [3] | Potency [16] | outcome [17] | Potency [8] | Potency [11] | outcome [12]
-1.62%: viability change [11]

O=c1[nH]c2cc(Cl)c(Cl)cc2[nH]c1=O
inactive: Potency [1] | Potency [2] | Potency [16] | outcome [17] | outcome [4] | outcome [5] | Potency [6] | Potency [15] | Potency [7] | activation [10] 0.75% | Potency [11] | outcome [12] | Potency [13] | Potency [14]
9.5%: viability change [11]

CN1[C@@H](CC(=O)c2ccccc2)CCC[C@H]1C[C@H](O)c1ccccc1
inactive: Potency [1] | Potency [18] | Potency [16] | outcome [4] | outcome [5] | Potency [6] | Potency [15] | Potency [7] | outcome [19] | Potency [8] | Potency [9] | activation [10] 0.5% | Potency [11] | outcome [12] | Potency [13] | Potency [14]
-11%: viability change [11]

Oc1ccc(C2CNCc3sccc32)cc1O (stereo unspecified)
-11.4%: viability change [11]
active: Potency [7] 199 nM
inactive: Potency [1] | Potency [2] | Potency [16] | outcome [17] | outcome [4] | outcome [5] | Potency [15] | Potency [8] | Potency [9] | activation [10] 1.75% | Potency [11] | outcome [12] | Potency [13] | Potency [14]
